Screens (PubChem BioAssay)
Smad3 inh = Smad3/FoxH1 peptide binding inhibitors, primary screen, biochemical, TR-FRET; Mothers against decapentaplegic homolog 3 (Homo sapiens), P84022; TR-FRET Smad3/Dy647-FoxH1 peptide binding, europium anti-His; inhibition, % at 25 µM; 88,000 tested, 0.29% active; AID 630, 2007;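 active = compounds that reduce the energy-transfer binding signal between the protein and its labelled peptide by more than half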;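 also: 0% = Smad3 plus labelled peptide maximal FRET and 100% = peptide-only background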
Target sequence (P84022 whole entry, looked up): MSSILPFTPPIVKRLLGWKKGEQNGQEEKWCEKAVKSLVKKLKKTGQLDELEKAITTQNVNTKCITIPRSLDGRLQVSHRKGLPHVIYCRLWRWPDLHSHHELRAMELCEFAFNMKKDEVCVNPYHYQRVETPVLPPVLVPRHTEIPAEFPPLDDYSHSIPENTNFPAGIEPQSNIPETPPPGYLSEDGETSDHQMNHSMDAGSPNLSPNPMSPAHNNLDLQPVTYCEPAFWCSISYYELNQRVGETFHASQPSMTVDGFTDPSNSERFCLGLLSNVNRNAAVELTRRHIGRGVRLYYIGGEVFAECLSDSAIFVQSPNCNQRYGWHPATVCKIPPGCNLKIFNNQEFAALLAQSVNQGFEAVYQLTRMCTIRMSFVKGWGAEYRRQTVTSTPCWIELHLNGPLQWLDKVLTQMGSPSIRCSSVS
MT1-MMP txn act = MT1-MMP promoter reporter activation – cell-based, luciferase luminescence, primary screen | HT1080 MT1-MMP promoter luciferase reporter, overnight; active compounds read high | activation factor at 10 µM | 86,000 tested, 0.16% active | AID 750, 2007;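 active = activation factor of at least 2 for MT1-MMP transcription at 10 µM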
Measles CPE = compounds protecting cells from measles virus cytopathic effect, primary screen, measles RdRp inhibitor project, single point, MLSMR library, absorbance; protection (pct of control), % at 4 µM; Measles virus-infected cells, CPE protection; 140,000 tested, 1.5% active; AID 841, 2007; in the data active = protection mostly above about 24%, no sharp cut-off; inactive = mostly below about 26%
Starred values were filed as active, the others as inactive; . = no result shown; [ ] = dose if it differs, or a comment. Shown are actives, neighbours in structure and some others; about 1.7% of the full set was active somewhere.

SMILES	Smad3 inh	MT1-MMP txn act	Measles CPE
Cc1c([N+](=O)[O-])c(C(=O)N2CCCC2)nn1C	.	.	69*
COc1cccc(/C=C/C(=O)OCC(=O)N2c3ccccc3NC(=O)C2(C)C)c1	.	.	14
O=C(Cn1cnc2c(nnn2-c2ccccc2)c1=O)N1CCCc2ccccc21	2	1.1	53*
Nc1nc(-c2ccccc2)cc(N2CCCCC2)n1	-5	0.6	2
COc1cc(CNCc2ccccn2)ccc1OCC(=O)NC(C)(C)C	.	.	31*
O=C(COC(=O)c1ccc(Br)o1)Nc1ccc(S(=O)(=O)N2CCCC2)cc1	2	1.1	12
CCOC(=O)N1CCC(NC(=O)CN2C(=O)CSc3ncccc32)CC1	1	.	30*
N=C(N)[C@H](N=Nc1ccccc1)C(N)=O	-5	.	.
Oc1ccc(Cl)cc1-c1cc(-c2ccccc2)n[nH]1	-4	1.4	3
COC(=O)c1ccc(C(NC(=O)OCc2ccccc2)/C(I)=C/[C@@H](C)C(=O)Nc2ccccc2)cc1 (stereo not given in full)	.	1.1	.
O=C(Nc1cccnc1)c1ccc(Cl)c(S(=O)(=O)N2CCCCCC2)c1	11	1.4	4
CC(=O)Nc1sc(N)nc1-c1ccccc1	9	1	35*
COc1nc(Cl)nc(Cl)c1Cl (tested in a mixture with another compound)	83*	.	.
COc1ccc2nc(Nc3sc4c(c3C(N)=O)CCCC4)sc2c1	.	.	20
Cc1ccc(S(=O)(=O)N2CCN(c3cc4c(cc3[N+](=O)[O-])n(C)c(=O)n4C)CC2)cc1	.	.	3
COC(=O)[C@H](CC(C)C)NC(=O)Nc1cccc(Br)c1	.	.	9
CCCCNc1c(C(=O)OCC)c(=O)[nH]c2ccccc12	-6	1.3	9
CC(=O)Nc1cc(CN2CCCCC2)c(O)c2ncccc12	13	.	.
Cc1ccc(CCCC(=O)O)cc1C	-7	.	.
Cc1nc(SCC(=O)Nc2ccc3c(c2)OCO3)c(C#N)c2c1CCCC2	15	1.2	42*
O=C(O)c1c(-c2nccc3ccccc23)[nH]c(-c2ccccc2)c1S(=O)(=O)O	9	.	.
COc1ccc(-n2nc(C(=O)NCC(=O)NCc3ccc(F)cc3)c3ccccc3c2=O)c(OC)c1	.	.	87*
Cc1ccc(SCc2nc3ccccc3[nH]2)cc1	.	.	6
C/C(C[n+]1ccccc1)=N\N=C(N)N	14	.	.
O=C(Nc1ccc2nc(-c3cccs3)[nH]c2c1)c1cccs1	14	1.2	17
SMILES	Smad3 inh	MT1-MMP txn act	Measles CPE
COc1ccc(CCN2C(=O)CC(NNC(=O)c3ccccc3Br)C2=O)cc1OC (stereo not given)	.	.	11
C=CCc1c(OC)ccc2ccc(=O)oc12	.	.	36*
CCC(C)(C)n1nnnc1CN1CCc2ccccc21	8	.	73*
O=C(CN1C(=O)COc2ccccc21)NCCCN1CCN(Cc2ccccc2)CC1	5	1.1	7
c1c[nH]c(CN2CCOCC2)n1	-13	.	.
CC(=O)c1c(OC(=O)c2ccco2)c2ccccc2n1C	4	1.1	14
COc1ccc(N2CCN(CCCn3c(=S)[nH]c4ncccc4c3=O)CC2)cc1	6	1.2	25*
OCCCc1nc2n(n1)C(c1ccccc1)C=C(c1ccc(F)cc1)N2 (stereo not given)	6	1.1	6
CC(C)(C)C1CCC(C(=O)OCC(=O)c2ccc[nH]2)CC1 (stereo not given)	.	.	5
O=C(O)[C@@H](O)[C@@H](O)[C@@H](O)[C@@H](O)c1nc2ccccc2s1	28	.	.
CC1=NN(c2ccccc2)C(=O)/C1=C\C=C1/N(C)c2ccccc2C1(C)C	.	.	11
O=C(Cc1coc2ccc3ccccc3c12)Nc1nnc(C2CC2)s1	.	.	56*
Cc1ccc(NC(=S)N(CCN2CCCCC2)Cc2ccco2)cc1	.	.	29
COc1ccc(CCNC(=O)CN2CCC(C(N)=O)CC2)cc1	16	1.1	29
Cc1cccc2c(CC(=O)Nc3ccccc3)noc12	.	.	23
COc1ccc(-c2nc3c(c(=O)[nH]c(=O)n3Cc3ccccc3)n2C)cc1	17	.	2
CC(C)=C[C@H]1[C@H](C(=O)Oc2ccccc2C(C)C)C1(C)C	-19	.	.
O=C(c1ccc(Cl)cc1Cl)C1(n2cncn2)Oc2ccccc2C1O (stereo not given)	2	1.2	2
CCN(CC)S(=O)(=O)c1cc(C(=O)OCC(=O)Nc2cccc(Br)c2)ccc1F	.	.	4
O=C(Nc1nc(-c2cccs2)cs1)c1ccc(Cl)cc1	2	1.4	49*
NC(=O)CSc1nnc(Cn2c(=O)sc3ccccc32)n1CCc1ccccc1	-6	1.1	19
COc1ccccc1NC(=O)c1c(Nc2ccccc2F)sc(C(=O)Nc2cccc(Cl)c2)c1N	.	.	4
O=C(NCC1CCCO1)c1c(O)c2cccc3c2n(c1=O)CC3 (stereo not given)	14	1.3	55*
COc1ccc(C(=O)Nc2cccc(/C(C)=N/NC(=O)c3ccc([N+](=O)[O-])cc3)c2)cc1OC	.	.	13
CCOc1nc(C#N)nc(N2CCCCC2)n1	-3	1	36*
SMILES	Smad3 inh	MT1-MMP txn act	Measles CPE
Cc1ccc(-n2c(C)cc(C(=O)COC(=O)C3=NNC(=O)CC3)c2C)cc1	.	.	29*
CSc1nc2c(c(=O)n1-c1ccc(F)cc1)SCC2	.	1.2	44*
Cc1[nH]c(C)c(CN(C)C)c1CN(C)C	-5	.	.
COc1ccc(C(=O)NCCCN2CCOCC2)cc1OC	3	1.1	66*
Cc1cc(=O)[nH]c2cc3oc4ccccc4c3cc12	-13	.	.
O=C1Nc2ccccc2CCC1Sc1nnc(-c2ccc(Cl)cc2)s1 (stereo not given)	-19	2.1*	10
CC(C)(S)[C@H](N)C(=O)O	6	.	.
NCc1nnn(Cc2ccccc2)c1N	1	.	.
CCOC(=O)c1cccc(NC(=O)CSc2nc(N)cc(N)n2)c1	1	1.1	31*
COc1ccc2nc3c(cc2c1)Cc1ccccc1-3	.	1	.
C=CCn1c(SCC(=O)N2CCc3ccccc3C2)nc2sc(C)cc2c1=O	.	.	33*
Fc1ccccc1NC(=S)N1CCN(Cc2ccccc2)CC1	.	.	5
